In PubChem BioAssay AID1347414 (National Center for Advancing Translational Sciences (NCATS), 2020):
Results filed as inconclusive are left out. Unmarked numbers belong to inactive results. Calls of active or inactive are those of the source. The call rests on the fitted dose curve; in most records, active means well fitted inhibition curve with a large enough effect; inconclusive means small, poorly fitted or top-dose-only effect; inactive means no such curve, though single readings can be large or run the other way.

assay: qHTS to identify inhibitors of the type 1 interferon - major histocompatibility complex class I in skeletal muscle: Secondary screen by immunofluorescence; settings: C25cl48 myoblasts, IFN-b induced HLA-ABC immunofluorescence, 24 h; series mostly up to 49.8 µM; activity change, negative = inhibition: at the top concentration; further: nearly all actives have a fitted effect of over 70% in size;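 on activity change, negative = inhibition: digitonin at 100 µM served as the cytotoxic control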
Text: Assay Submitter (PI): Travis B. Kinder Ph.D. & James Inglese Ph.D. Assay Development and Screening Technology Laboratory (ADST) National Center for Advancing Translational Sciences (NCATS), Rockville, MD National Institute of Health (NIH), Bethesda, Maryland Idiopathic inflammatory myopathies, collectively referred to as myositis, are a group of rare autoimmune diseases characterized by skeletal muscle inflammation, weakness, and usually accompanied by systemic pathologies of the skin, lungs, or vasculature. Current immunosuppressive therapies and glucocorticoids are often not curative and are accompanied by harsh side effects, especially in children with juvenile myositis. We initiated a drug repurposing and development program to identify more targeted, less toxic therapeutics to treat myositis. Although its cause is not known, muscle from a subset of patients have an abundance of the inflammatory type 1 interferon (IFN) and a down-stream product major histocompatibility complex class I (MHC class I), which are both thought to contribute to damage and weakness. We conducted quantitative high throughput screening (qHTS) on 6,576 compounds (4,679 unique) through a series of cell-based assays to identify those that inhibit the IFN-stimulated expression of MHC class I in muscle precursor cells (myoblasts). The compound identification and evaluation strategy utilized a primary screen with reporter-tagged MHC class I in genome-engineered myoblasts, ATP content counter screen for viability, HLA-ABC immunofluorescence secondary screen, and HLA-B RT-qPCR tertiary screen. To verify activity of compounds identified by qHTS in HLA-B HiBit reporter cells, compounds were assayed by high throughput HLA-ABC immunofluorescence. Briefly, 216 compounds identified from primary and counter screening as inhibitory with minimal cytotoxicity were dispensed into black/clear bottom […] using acoustic dispensing in an 11-point, 1:3 titration with a high final concentration of 50 uM. Normal immortalized human myoblasts C25cl48 were added to the plates with 4.0 ng/ml human IFN-beta for 24 hours, fixed, stained by immunofluorescence for HLA-ABC protein, nuclei, and cell body, and analyzed by laser scanning cytometry as described by Auld et al., 2006. References: Auld DS, Johnson RL, Zhang Y, Veith H, Jadhav A, Yasgar A, Simeonov A, Zheng W, Martinez ED, Westwick JK, Austin CP, Inglese J. 2006. Fluorescent protein-based cellular assays analyzed by laser-scanning microplate cytometry in 1536-well plate format. Methods Enzymol 414:566-89. doi:10.1016/S0076-6879(06)14029-X
PROTOCOL TABLE (as described by Inglese et al., 2007) SEQUENCE No. (e.g., 1, 2, 3, etc.); […] (e.g., Cells, Incubation, Reagent, etc.); VALUE; DESCRIPTION 0; Compounds; 25 nl; Follow-up compounds dispensed at 25 nl/well with Labcyte Echo 655 acoustic dispenser in triplicate Aurora ChemLib 1536K black/clear bottom, low base, TC 1536-well plates (00019324). Also dispensed 25 nl/well DMSO control, ruxolitinib IFN-b inhibitor control titration, and digitonin cytotoxic control 1a; Cells; 5 uL; Multidrop Combi (Thermo Scientific) to seed 125 cells/well into eight plates in 5 ul/well of iHSKM growth medium (GM) without dexamethasone into columns 1+2. Add metal lids with gas-exchange holes 1b; Cells; 5 uL; Multidrop Combi (Thermo Scientific) to seed 125 cells/well into eight plates in 5 ul/well of iHSKM GM without dexamethasone + 4 ng/ml IFN-b into columns 3 - 48. […]
On the % scale 0 is the no-effect control and ±100 the full control effect; potency means the concentration at half of the fitted maximal effect.

**Q.** For `CCNC(=O)c1noc(-c2cc(C(C)C)c(O)cc2O)c1-c1ccc(CN2CCOCC2)cc1`, which “activity change, negative = inhibition” value is on record?
**A.** -12%

**Q.** Which Potency does the source give for `CC1(C)CC(=O)c2c(C(F)(F)F)nn(-c3ccc(C(N)=O)c(NC4CCC(O)CC4)c3)c2C1` (stereo not given) here?
**A.** 32.4 nM (active)

**Q.** With `CC(C)(C)c1ccc(S(=O)(=O)/C=C/C#N)cc1` as the molecule, how does the Potency read?
**A.** 2290 nM (active)

**Q.** With `O=C1CN2Cc3c(ccc(Cl)c3Cl)N=C2N1` as the molecule, how does the “activity change, negative = inhibition” value read?
**A.** 7.02%

**Q.** With `Cc1ccc(-c2ncn(-c3ccc(Nc4nccc(-c5cccc(N6CCOCC6)c5)n4)cc3)n2)cn1` as the molecule, how does the Potency read?
**A.** 1820 nM (active)

**Q.** For `O=C1NC(=O)[C@@H](c2c[nH]c3ccccc23)[C@H]1c1cn2c3c(cccc13)CCC2`, which “activity change, negative = inhibition” value is on record?
**A.** 17.3%

**Q.** For `Cc1cc(Nc2nc(N[C@@H](C)c3ncc(F)cn3)ncc2Cl)n[nH]1`, which Potency is on record?
**A.** 647 nM (active)

**Q.** For `CN1CCN(C(=O)c2ccc3cc(CCNc4ncnc5ccc(C#N)cc45)ccc3c2)CC1`, which “activity change, negative = inhibition” value is on record?
**A.** -21.6%

**Q.** Which Potency does the source give for `N#CCC1(n2cc(-c3ncnc4[nH]ccc34)cn2)CN(C2CCN(C(=O)c3ccnc(C(F)(F)F)c3F)CC2)C1` here?
**A.** 1290 nM (active)

**Q.** Which Potency does the source give for `CCN(CC)Cc1ccc2cc(COC(=O)Nc3ccc(C(=O)NO)cc3)ccc2c1` here?
**A.** 258 nM (active)

**Q.** With `Cc1cc(O)c(-c2ccc([C@@H](C)CN(C)C)cc2)c2c1[nH]c(=O)c1sccc12` as the molecule, how does the Potency read?
**A.** 81.4 nM (active)

**Q.** With `CC(=O)Nc1ccc([C@H](C)C(=O)Nc2ncc(C(C)C)s2)cc1` as the molecule, how does the Potency read?
**A.** 1620 nM (active)

**Q.** With `Cc1ccc2nc(NCCN)c3ncc(C)n3c2c1` as the molecule, how does the Potency read?
**A.** 4080 nM (active)

**Q.** For `CN(c1ncccc1CNc1nc(Nc2ccc3c(c2)CC(=O)N3)ncc1C(F)(F)F)S(C)(=O)=O`, which Potency is on record?
**A.** 5760 nM (active)

**Q.** Which Potency does the source give for `COc1cccc2c1C(=O)c1c(O)c3c(c(O)c1C2=O)C[C@@](O)(C(=O)CO)C[C@@H]3O[C@H]1C[C@H](N)[C@@H](O)[C@H](C)O1` here?
**A.** 914 nM (active)

**Q.** For `Nc1nc(Nc2ccc(S(N)(=O)=O)cc2)nn1C(=O)c1c(F)cccc1F`, which Potency is on record?
**A.** 2050 nM (active)

**Q.** With `CCOc1cc2ncc(C#N)c(Nc3ccc(F)c(Cl)c3)c2cc1NC(=O)/C=C/CN(C)C` as the molecule, how does the Potency read?
**A.** 4580 nM (active)

**Q.** Which Potency does the source give for `Cc1c[nH]c2nc(Nc3ccc(N4CCN(C)CC4)c(F)c3)nc(-c3cccc(CC#N)c3)c12` here?
**A.** 1620 nM (active)

**Q.** With `CN1CCN(c2cccc(Nc3nc4c(-c5ccc(S(C)(=O)=O)cc5)cccn4n3)c2)CC1` as the molecule, how does the Potency read?
**A.** 1820 nM (active)

**Q.** For `Cc1ccc(NC(=O)NCc2ccc3c(c2)CN(C2CCC(=O)NC2=O)C3=O)cc1Cl` (stereo not given), which Potency is on record?
**A.** 8.1 nM (active)

**Q.** With `CN(C)Cc1c(C(=O)NCCOc2ccc(C(=O)NO)cc2)oc2ccccc12` as the molecule, how does the Potency read?
**A.** 162 nM (active)

**Q.** Which Potency does the source give for `O=C(CCCCCCC(=O)Nc1ccccc1)NO` here?
**A.** 914 nM (active)

**Q.** For `CC[C@@]1(O)C(=O)OCc2c1cc1n(c2=O)Cc2cc3c(CN(C)C)c(O)ccc3nc2-1`, which Potency is on record?
**A.** 7260 nM (active)

**Q.** For `CCC(=C/[C@H](C)C/C=C/C(C)=C/[C@@H](C)C(=O)[C@@H](C)[C@H](O)[C@@H](C)C/C(C)=C/C(=O)O)/C=C/[C@@H]1OC(=O)C=C[C@@H]1C`, which “activity change, negative = inhibition” value is on record?
**A.** -89.2%

**Q.** With `CC(=O)c1ccc2c(c1)c1cc(C(C)=O)ccc1n2CCNC(C)C` as the molecule, how does the Potency read?
**A.** 647 nM (active)

**Q.** For `CC[C@H]1CN2CCc3cc(OC)c(OC)cc3[C@@H]2C[C@@H]1C[C@H]1NCCc2cc(OC)c(OC)cc21`, which Potency is on record?
**A.** 129 nM (active)

**Q.** For `CC[C@]1(O)C[C@H]2CN(CCc3c([nH]c4ccccc34)[C@@](C(=O)OC)(c3cc4c(cc3OC)N(C=O)[C@H]3[C@@](O)(C(=O)OC)[C@H](OC(C)=O)[C@]5(CC)C=CCN6CC[C@]43[C@@H]65)C2)C1`, which “activity change, negative = inhibition” value is on record?
**A.** 3.61%

**Q.** For `CC(C)(C)CC(=O)OCC(=O)[C@@]1(O)CC[C@H]2[C@@H]3CCC4=CC(=O)C=C[C@]4(C)[C@H]3[C@@H](O)C[C@@]21C`, which “activity change, negative = inhibition” value is on record?
**A.** -8.02%

**Q.** Which “activity change, negative = inhibition” value does the source give for `CCCCC(=O)O[C@]1(C(=O)CO)[C@@H](C)C[C@H]2[C@@H]3CCC4=CC(=O)C=C[C@]4(C)[C@@]3(F)[C@@H](O)C[C@@]21C` here?
**A.** -22.8%

**Q.** With `COc1cccc2nc(-c3cccs3)nc(NN3C(=O)C=C(C)C3=O)c12` as the molecule, how does the Potency read?
**A.** 1820 nM (active)

**Q.** For `C[C@H](NC(=O)/C(C#N)=C/c1cccc(Br)n1)c1ccccc1`, which Potency is on record?
**A.** 20500 nM (active)

**Q.** With `CS(=O)(=O)N1CCC(NC(=O)c2[nH]ncc2NC(=O)c2c(Cl)cccc2Cl)CC1` as the molecule, how does the Potency read?
**A.** 1450 nM (active)

**Q.** Which Potency does the source give for `Cc1cc(Nc2cc(NC(=O)c3c(Cl)cccc3Cl)ccn2)nc(N)n1` here?
**A.** 2050 nM (active)

**Q.** Which “activity change, negative = inhibition” value does the source give for `CCCC(=O)O[C@]1(C(=O)CO)CC[C@H]2[C@@H]3CCC4=CC(=O)CC[C@]4(C)[C@H]3[C@@H](O)C[C@@]21C` here?
**A.** -0.267%

**Q.** For `COc1cc2c(cc1-c1c(C)noc1C)ncc1[nH]c(=O)n([C@H](C)c3ccccn3)c12`, which Potency is on record?
**A.** 4080 nM (active)

**Q.** With `CN1CCC(c2c(O)cc(O)c3c(=O)cc(-c4ccccc4Cl)oc23)C1CO` (stereo not given) as the molecule, how does the Potency read?
**A.** 408 nM (active)

**Q.** For `CCc1c(O)cc(O)c(C(=O)c2ccc(OCCN3CCOCC3)c(OC)c2)c1CC(=O)N(CCOC)CCOC`, which Potency is on record?
**A.** 814 nM (active)

**Q.** Which Potency does the source give for `Cc1sc2c(c1C)C(c1ccc(Cl)cc1)=N[C@@H](CC(=O)Nc1ccc(OCCOCCOCCOCCNc3cccc4c3C(=O)N(C3CCC(=O)NC3=O)C4=O)cc1)c1nnc(C)n1-2` (stereo not given in full) here?
**A.** 91.4 nM (active)

**Q.** Which Potency does the source give for `C/C=C1\NC(=O)[C@H]2CSSCCC=C[C@H](CC(=O)N[C@H](C(C)C)C(=O)N2)OC(=O)[C@H](C(C)C)NC1=O` here?
**A.** 5.8 nM (active)

**Q.** For `CC(=O)NCC(=O)N1[C@@H]2CC[C@H]1c1ccc(Nc3ncc(C(F)(F)F)c(NC4CCC4)n3)cc12`, which Potency is on record?
**A.** 14500 nM (active)
